# Data published in PubChem BioAssay AID2533 (National Center for Advancing Translational Sciences (NCATS), 2010).
# Records with an inconclusive call do not appear. A call without a number means that no potency is given here. The source made the active and inactive calls. Calls follow the shape of the dose curve; as a rule, active = well fitted activation curve with a large enough effect; inconclusive = small, poorly fitted or top-dose-only effect; inactive = flat fitted curve, though single readings scatter.
# Molecular target: Pyruvate kinase PKM (Homo sapiens) (UniProt P14618)
# Sequence (P14618 whole entry, looked up, canonical isoform): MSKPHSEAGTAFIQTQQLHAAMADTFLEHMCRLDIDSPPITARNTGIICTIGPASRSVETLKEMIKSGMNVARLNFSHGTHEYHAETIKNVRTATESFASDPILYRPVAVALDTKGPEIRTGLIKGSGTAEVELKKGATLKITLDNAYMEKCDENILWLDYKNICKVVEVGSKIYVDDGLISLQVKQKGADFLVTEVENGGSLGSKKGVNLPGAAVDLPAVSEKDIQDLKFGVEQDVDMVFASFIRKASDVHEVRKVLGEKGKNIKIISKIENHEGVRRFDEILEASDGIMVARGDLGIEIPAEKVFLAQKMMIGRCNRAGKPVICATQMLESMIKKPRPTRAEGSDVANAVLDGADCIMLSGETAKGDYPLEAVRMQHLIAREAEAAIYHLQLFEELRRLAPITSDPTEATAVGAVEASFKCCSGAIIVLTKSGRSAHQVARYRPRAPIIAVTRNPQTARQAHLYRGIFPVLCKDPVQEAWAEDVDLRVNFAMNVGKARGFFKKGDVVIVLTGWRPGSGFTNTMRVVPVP
# Assay: Confirmation Concentration-Response Assay for Activators of Human Muscle isoform 2 Pyruvate Kinase: for Probe SAR; also: nearly all actives have a fitted effect of over 60% in size
# Conditions: purified PKM2, ATP generation, Kinase-Glo luminescence; series mostly up to 57.5 µM
# From the text: NIH Chemical Genomics Center [NCGC]
# Matthew G. Vander Heiden, M.D., Ph.D. [Harvard Medical School, 77 Avenue Louis Pasteur, Boston, MA 02115]
# Human pyruvate kinase muscle 2 (hPK-M2) enzyme was supplied as a highly purified (>95% pure) preparation from Harvard Medical School and assayed for its ability to generate ATP from ADP using phosphoenolpyruvate (PEP) as a substrate. ATP generation was detected in a coupled reaction by luciferase-mediated luminescence, an ATP-dependent process. […] The enzyme was assayed at an intermediate level of activity to screen for both inhibitors and activators.
# NCGC Assay Protocol Summary:
# Three uL of substrate mix (at r.t.) in assay buffer (50 mM Imidazole pH7.2, 50 mM KCl, 7 mM MgCl2, 0.01% Tween 20, 0.05% BSA) was dispensed into white solid bottom 1,536 well microtiter plates so that the final concentrations of substrates in the assay were 0.1 mM ADP and 0.5 mM PEP. 23 nL of compound were delivered by a pin tool and 1 uL of enzyme mix (final concentration of 0.1 nM) in assay buffer (4 degree Celsius) was added. Plates were incubated at room temperature for 1 hour. Two uL of detection mix (Kinase-Glo, Promega; at 4 degree Celsius protected from light) was added and luminescence read by a ViewLux (Perkin Elmer) at 1 second exposure/plate. Data were normalized to the uninhibited (column 3) and AC100 inhibition (no enzyme in column 2). To monitor activation, the first column contained a titration of the activator, NCGC00031955-03 (16-point 1:2 dilutions in duplicate starting at 57 uM) and the first 16 rows of column 4 contained 57 uM of NCGC00031955-03.
# Potency is read from the fitted curve at half-maximal effect.
row,Structure (SMILES),Potency
1,O=S1(=O)N=C(Oc2ccc3ccccc3c2)c2ccccc21,inactive
2,Cc1ccc(NS(=O)(=O)c2cc3c(cc2Cl)NC(=O)CO3)cc1C,410 nM (active)
3,N#Cc1ccccc1OC1=NS(=O)(=O)c2ccccc21,inactive
4,O=C1CCc2cc(S(=O)(=O)Nc3cccc4ccccc34)ccc2N1,13000 nM (active)
5,Fc1ccccc1-c1ccc(-c2nc3ccc(Cl)cn3c2Nc2ccc(Cl)cc2)o1,inactive
6,Cc1ccc(-c2nc3ccccn3c2Nc2ccc(F)cc2)o1,inactive
7,O=S1(=O)N=C(OCc2ccccc2)c2ccccc21,inactive
8,COc1cc(F)c(S(=O)(=O)N2CCN(S(=O)(=O)c3ccc(NC(C)=O)cc3)CC2)c(F)c1,13000 nM (active)
9,Cc1ccc2nc(-c3cccs3)c(Nc3ccccc3)n2c1,inactive
10,O=C1CCc2cc(S(=O)(=O)Nc3ccccc3Cl)ccc2N1,18300 nM (active)
11,O=C(O)c1ccccc1SC1=NS(=O)(=O)c2ccccc21,32600 nM [inhibitor] (active)
12,O=S1(=O)N=C(Oc2ccc(-c3ccccc3)cc2)c2ccccc21,inactive
13,Cc1ccc(NS(=O)(=O)c2cc3c(cc2N(C)C)NC(=O)CC3)cc1C,366 nM (active)
14,CC(=O)N1CCc2cc(S(=O)(=O)Nc3ccc(C)c(C)c3)ccc21,1630 nM (active)
15,COc1cc(F)c(S(=O)(=O)N2CCN(S(=O)(=O)c3ccc(N)cc3)CC2)c(F)c1,130 nM (active)
16,CNc1cccc(S(=O)(=O)N2CCCN(S(=O)(=O)c3ccc4c(c3)OCCO4)CC2)c1,103 nM (active)
17,O=C1CCc2cc(S(=O)(=O)Nc3ccc4ncccc4c3)ccc2N1,inactive
18,O=S1(=O)N=C(Oc2ccccc2C(F)(F)F)c2ccccc21,inactive
19,Nc1ccc(S(=O)(=O)N2CCCN(S(=O)(=O)c3ccc4c(c3)OCCO4)CC2)cc1,1030 nM (active)
20,CC(=O)Nc1cccc(S(=O)(=O)N2CCN(S(=O)(=O)c3c(F)cccc3F)CC2)c1,14600 nM (active)

row,Structure (SMILES),Potency
1,COc1ccc(NS(=O)(=O)c2ccccc2)cc1NS(=O)(=O)c1ccccc1,inactive
2,Cc1ccc(-c2nc3cnccn3c2Nc2ccc(C(C)C)cc2)o1,inactive
3,O=C1CCc2cc(S(=O)(=O)Nc3ccc(Cl)cc3)ccc2N1,2060 nM (active)
4,Cc1ccc(C)c(O)c1,inactive
5,COc1ccc(Nc2c(-c3ccc(C)o3)nc3ccccn23)cc1,inactive
6,COc1ccc(N2C(=O)c3ccccc3S2(=O)=O)cc1,inactive
7,Cc1ccc(Nc2c(-c3ccsc3)nc3c(C)cccn23)cc1,inactive
8,O=S1(=O)N=C(Oc2ccc(C(F)(F)F)cc2)c2ccccc21,inactive
9,O=S1(=O)N=C(Oc2ccccc2)c2ccccc21,inactive
10,Cc1ccc(NS(=O)(=O)c2ccc(N3CCCC3=O)cc2)cc1C,inactive
11,O=C1CCc2cc(S(=O)(=O)Nc3ccc(F)c(Cl)c3)ccc2N1,291 nM (active)
12,COc1cc(F)c(S(=O)(=O)N2CCCN(S(=O)(=O)c3ccc(NC(C)=O)cc3)CC2)c(F)c1,16300 nM (active)
13,O=C1c2ccccc2C(=O)N1c1cnc2ccccc2c1,inactive
14,COc1cccc(NS(=O)(=O)c2ccc3c(c2)CCC(=O)N3)c1,5170 nM (active)
15,COc1ccccc1OC1=NS(=O)(=O)c2ccccc21,inactive
16,Cc1cccc(NS(=O)(=O)c2ccc3c(c2)CCC(=O)N3)c1,1830 nM (active)
17,Cc1ccc(C)c(NC2=NS(=O)(=O)c3ccccc32)c1,inactive
18,Cc1ccccc1OC1=NS(=O)(=O)c2ccccc21,inactive
19,Cc1ccc(NS(=O)(=O)c2ccc3c(c2)CC(=O)N3C)cc1C,3660 nM (active)
20,Cc1ccc(C)c(OC2=NS(=O)(=O)c3ccccc32)c1,inactive
